Assay outcomes deposited in PubChem BioAssay by National Center for Advancing Translational Sciences (NCATS).
Hits are enriched below; roughly 8.2% of the tested compounds scored in any of these assays.
KB-V1 MDR tox – kills drug-selected multidrug resistant KB-V1 cells. KB-V1 MDR cells viability, CellTiter-Glo, 72 h. Potency, µM (doses to about 46.1 µM), actives largely listed as cytotoxic. 400,000 tested, 3.4% active; further: nearly all actives have a fitted effect of over 60% in size
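Potencies derive from concentration-effect curves fitted to normalized luminescence (CellTiter-Glo) of KB-V1 cells treated for 72 h at 37 degrees C in phenol-red-free DMEM containing 10% FBS.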
ELG1 DNA repair – ELG1-dependent DNA repair inhibition | HEK293T ELG1-luciferase reporter, luminescence, 16 h; DNA damage induced by 5-fluorouridine | Potency, µM (titrated, usually from 46.1 µM), most hits filed as inhibitors | 330,000 tested, 2.3% active; further: nearly all actives have a fitted effect of over 55% in size
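DMSO vehicle served as the neutral condition. Each well held 2,000 cells given 5-fluorouridine plus compound; after 16 hr at 37 °C/5% CO2, ONE-Glo was added and luciferase measured 30 min later.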
SW480 rereplic – inducers of DNA re-replication in SW480 colon cancer cells | SW480 DNA re-replication, Hoechst DNA content imaging, 48 h | Potency, µM (series often up to 46.1 µM), hits mostly activators | 340,000 tested, 1.8% active | AID 624297; further: nearly all actives have a fitted effect of over 55% in size
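Hoechst fluorescence of nuclei (405 nm excitation, 500-530 nm emission) measured by plate-scanning imager after 48 hr compound exposure at 37 C; re-replication scored as increased number of nuclei with elevated intensity.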
MCF10A rerep – inducers of DNA re-replication in MCF 10A breast cells | MCF 10A DNA re-replication, Hoechst nuclear intensity, 48 h | Potency, µM (highest dose often 46.1 µM), hits mostly activators | 350,000 tested, 2.9% active | AID 624296; further: nearly all actives have a fitted effect of over 50% in size
KB-3-1 cytotox – kills parental KB-3-1 adenocarcinoma cells; 400,000 tested, 1.4% active; Potency, µM (top dose mostly 46.1 µM), actives largely listed as cytotoxic; KB-3-1 viability, CellTiter-Glo ATP luminescence, 72 h; further: nearly all actives have a fitted effect of over 60% in size
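KB-3-1 parental drug-naive adenocarcinoma cells in DMEM/10% FBS, incubated 72 h at 37 C with pin-transferred compounds across a concentration series. Viability by CellTiter-Glo luminescence; concentration-response curves fitted after normalization.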
ELG1 FLuc counter – luciferase inhibition in cell-free luciferin readout for ELG1 hits. 350 tested, 3% active. Potency, µM (top dose mostly 46.1 µM), actives largely listed as inhibitors. AID 624247. shares compounds with ELG1 DNA repair. cell-free firefly luciferase luminescence counter-screen, ViewLux
ELG1-Luc inh – human ELG1 repair inhibition, luciferase-tagged ELG1 confirmation; HEK293T ELG1-luciferase levels, luminescence; cells co-treated with 5-fluorouridine; AID 624248; shares compounds with ELG1 DNA repair; Potency, µM (top dose mostly 46.1 µM), most hits filed as inhibitors; 670 tested, 68% active; further: nearly all actives have a fitted effect of over 55% in size
ELG1 MMS Luc – MMS-stimulated human ELG1 repair inhibition, confirmed; shares compounds with ELG1 DNA repair; HEK293T luciferase-tagged ELG1 level, MMS stimulated; Potency, µM (titrated, usually from 46.1 µM), hits mostly inhibitors; 670 tested, 53% active; further: nearly all actives have a fitted effect of over 60% in size
ELG1 5-FU – confirmation of ELG1 repair inhibitors: viability with 5FU; shares compounds with ELG1 DNA repair; cell viability with 5-FU, ELG1-dependent repair; Potency, µM (highest dose often 46.1 µM), most hits filed as cytotoxic; 670 tested, under 10 active;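 further: ELG1-luc HEK293T cells cotreated with 5-fluorouridine at 10 µM final; viability measured 16 h after compound addition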
ELG1 MMS viab – confirmation of ELG1 repair inhibitors: viability with MMS; 670 tested, 33% active; Potency, µM (doses to about 46.1 µM), usual class: cytotoxic; Cell viability with MMS, ELG1-dependent DNA repair; shares compounds with ELG1 DNA repair;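 further: ELG1-luc HEK293T cells co-treated with 10 µM MMS; viability read 16 h after compound addition; nearly all actives have a fitted effect of over 60% in size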
Cell viab unstim – affects unstimulated cell viability, ELG1 hit counter-screen | 900 tested, 8% active | AID 624252 | Potency, µM (titrated, usually from 45.9 µM), usual class: cytotoxic | shares compounds with ELG1 DNA repair | cell viability counter-screen, unstimulated, luminescence;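 further: compound exposure lasted 16 hours before reading; nearly all actives have a fitted effect of over 55% in size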
FLuc biochem – counter-screen for ELG1 repair inhibitors: firefly luciferase inhibition; Potency, µM (highest dose often 57.5 µM), usual class: inhibitors; 350 tested, 10% active; AID 624253; shares compounds with ELG1 DNA repair; purified firefly luciferase, luminescence counter-screen
A number is an active result; - = inactive; ? = inconclusive; . = not tested or not shown; [ ] = another dose, or the depositor's remark. The call rests on the fitted dose curve; in most records, active means well fitted curve in the direction sought with a large enough effect; inconclusive means small, poorly fitted or top-dose-only effect, or another doubt; inactive means no such curve, though single readings can be large; an effect the other way counts as inactive or inconclusive.

SMILES | KB-V1 MDR tox | ELG1 DNA repair | SW480 rereplic | MCF10A rerep | KB-3-1 cytotox | ELG1-Luc inh | ELG1 MMS Luc | ELG1 5-FU | ELG1 MMS viab | Cell viab unstim | others
CCOC(=O)[C@]12CCCC=C1N(Cc1ccccc1)C(=O)[C@H](CC(=O)NCc1cccc3ccccc13)C2 | ? | . | . | . | - | . | . | . | . | .
CCOC(=O)c1cc(-c2ccc([N+](=O)[O-])cc2)nc2c1c(=O)[nH]c(=O)n2Cc1ccccc1 | - | - | - | - | - | . | . | . | . | - | ELG1 FLuc counter=-;FLuc biochem=-
CCn1c(SCC(=O)NC2CCCCC2)nnc1C(C)NC(=O)c1ccccc1F (centres undefined) | - | - | ? | - | - | . | . | . | . | .
COc1ccc(OC)c(Nc2nc(NCc3ccco3)nc(N)c2[N+](=O)[O-])c1 | - | ? | - | ? | - | 0.628µM | - | ? | - | -
C[C@H](CO)N1C[C@H](C)[C@@H](CN(C)C(=O)Nc2ccc(C(F)(F)F)cc2)Oc2c(NC(=O)CCC(F)(F)F)cccc2C1=O | - | 1.8µM | - | - | - | 3.5µM | - | ? | - | -
Cc1ccc(N(C)C(=O)c2cc(S(=O)(=O)N3CCCCC3)c[nH]2)cc1 | - | 3.7µM | - | - | - | ? | - | - | - | -
Cc1cc(C(=O)CSc2n[nH]c(N)n2)c(C)n1-c1cc(F)ccc1F | - | ? | - | - | - | . | . | . | . | .
Cc1cc(Br)ccc1NC(=O)C(Cc1ccccc1)NS(=O)(=O)c1ccc(Br)s1 (centres undefined) | - | . | . | . | - | . | . | . | . | .
COc1ccc(-c2cc(C(F)F)n3ncc(C(=O)N4CCc5ccccc54)c3n2)cc1 | ? | 0.52µM | 7.3µM | 4.6µM | - | 4.5µM | ? | ? | ? | - | ELG1 FLuc counter=-;FLuc biochem=-
Nc1ccccc1NC(=O)c1ccc(CNC(=O)OCc2cccnc2)cc1 | . | . | . | . | . | . | . | . | . | ? | ELG1 FLuc counter=-;FLuc biochem=-
COc1ccccc1/C=C(\NC(=O)c1ccc(OC)c(OC)c1)C(=O)Nc1cc([N+](=O)[O-])ccc1C | - | 0.65µM | - | - | - | 1.6µM | ? | ? | ? | - | ELG1 FLuc counter=-;FLuc biochem=-
Cc1ccccc1Nc1nc(N)nc(CSc2nc3ccccc3c(=O)n2CCCO)n1 | - | ? | - | - | - | . | . | . | . | .
CCOC(=O)c1c(NC(=O)COc2ccc(Cl)cc2Cl)sc2c1CCCCC2 | - | . | . | . | - | . | . | . | . | .
COc1ccc(CNC(=O)c2cccc(S(=O)(=O)N3CCN(c4ccc(F)cc4)CC3)c2)cc1 | - | 3.26µM | - | - | - | 14.1µM | 15.8µM | - | 12.5µM | ?
COc1cc(C)c2c(=O)cc(-c3ccccc3)oc2c1 | . | . | . | . | . | . | . | . | . | -
COc1cc(C(=O)OC2CSCC2NC(=O)c2ccccc2)cc(OC)c1OC (centres undefined) | - | 4.1µM | - | - | - | 10µM | - | ? | ? | ?
CC1(C)CC(N2CCOCC2)=CC(=S)N1 | - | . | . | . | - | . | . | . | . | .
COc1ccc(/C=N/n2c(N)c(S(=O)(=O)c3cccs3)c3nc4ccccc4nc32)cc1OC | - | 2.6µM | - | ? | - | 3.1µM | - | ? | - | -
O=C(NC1CCN(Cc2ccccc2)CC1)c1ccccc1 | - | - | - | - | - | . | . | . | . | .
COc1ccc(-c2oc(=O)c3cc(OC)c(OC)cc3c2/C=C/c2cccc([N+](=O)[O-])c2)cc1 | - | 1.64µM | - | - | - | ? | - | - | ? | -
COc1cccc(-c2cc(NCc3cccs3)ncn2)c1 | . | . | . | . | . | . | . | . | . | - | ELG1 FLuc counter=-;FLuc biochem=3.66µM
CCCCCn1c(=O)[nH]c2cc(C(=O)N3CCN(Cc4ccc5c(c4)OCO5)CC3)ccc2c1=O | - | 0.46µM | - | - | - | ? | 0.22µM | - | 0.22µM | ? | ELG1 FLuc counter=-;FLuc biochem=-
C[C@H](CO)N1C[C@H](C)[C@@H](CN(C)C(=O)Nc2ccc(C(F)(F)F)cc2)Oc2c(NC(=O)Cc3ccccc3)cccc2C1=O | - | ? | -[9.22 µM] | - | - | 2.5µM | - | ? | - | -
COc1ccc(NC(=O)C2CCN(c3ncnc4c3nc3n4CCCCC3)CC2)cc1Cl | - | 1.8µM | ? | - | - | 3.2µM | ? | ? | ? | ? | ELG1 FLuc counter=-;FLuc biochem=-
O=C(CCCN1CCN2CCCC2C1)c1ccc(F)cc1 (centres undefined) | . | . | - | - | . | . | . | . | . | .
SMILES | KB-V1 MDR tox | ELG1 DNA repair | SW480 rereplic | MCF10A rerep | KB-3-1 cytotox | ELG1-Luc inh | ELG1 MMS Luc | ELG1 5-FU | ELG1 MMS viab | Cell viab unstim | others
COc1ccccc1CN1CC(C(=O)NCC2(O)CCCCC2)CCC1=O (centres undefined) | - | . | . | . | - | . | . | . | . | .
COc1ccc(NC(=O)COC(=O)CN2C(=O)C3CCCCC3C2=O)cc1 (centres undefined) | ? | . | . | . | - | . | . | . | . | .
CCOc1ccc2cc(C#N)c(SCC(=O)N3CCOCC3)nc2c1 | ? | ? | - | - | - | . | . | . | . | ? | ELG1 FLuc counter=-;FLuc biochem=-
CC1CCN(C(C(=O)NC2CCCCC2)c2cc3c(cc2[N+](=O)[O-])OCO3)CC1 (centres undefined) | ? | ? | ? | - | - | . | . | . | . | .
Cc1ccc(C(=O)N/N=C/c2c[nH]c3ccccc23)o1 | - | ? | - | - | - | . | . | . | . | .
O=C(COc1ccc(F)cc1)Nc1nnc(SCc2cc(=O)n3ccccc3n2)s1 | - | . | . | . | - | . | . | . | . | .
Cc1ccc(NC(=O)c2ccc(S(=O)(=O)N(C)c3ccccc3)cc2)cc1S(=O)(=O)N1CCOCC1 | - | . | - | - | ? | . | . | . | . | .
[N-]=[N+]=Nc1nc2c(N)ncnc2n1C1OC(CO)C(O)C1O (centres undefined) | . | . | . | . | . | 3.53µM | 3.97µM | ? | ? | 7.91µM
O=C(NC1CCCC1)C(c1ccccc1)N(Cc1ccc2c(c1)OCO2)C(=O)Cc1cccs1 (centres undefined) | - | ? | - | ? | ? | . | . | . | . | .
COc1ccc(Nc2nc(NCCN3CCOCC3)nc(Nc3ccc(OC)cc3)n2)cc1 | - | ? | - | - | - | . | . | . | . | .
O=C1OC(CC(=O)N(Cc2nnc(-c3ccc(Cl)cc3)o2)C2CC2)c2ccccc21 (centres undefined) | - | - | - | - | - | . | . | . | . | .
COc1cc2ncnc(Nc3cccc(Cl)c3)c2cc1OC | ? | . | . | . | ? | 6.3µM | 7.1µM | 25µM | 18µM | 18µM
Cc1nc2ccc(C(=O)N3CCCC(CO)(Cc4ccc(F)cc4F)C3)cc2nc1C (centres undefined) | - | ? | - | - | - | . | . | . | . | .
Cc1ccc(NC(=O)C2CCCN(c3ncnc4c3nc3n4CCCCC3)C2)cc1Cl (centres undefined) | ? | - | ? | - | ? | . | . | . | . | .
